PubChem BioAssay (NCATS)
Results filed as inconclusive are left out. Activity calls are given as the source filed them. Calls follow the shape of the dose curve; as a rule, active = well fitted inhibition curve with a large enough effect; inconclusive = small, poorly fitted or top-dose-only effect; inactive = flat fitted curve, though single readings scatter. Where a SMILES comes first, the peptide text is derived from it. Bridges are numbered along the chain shown (N, C = ends). [ ]: non-standard residue; d: D form. The star is where a group is joined. Dab(CH2SO3H) = N[C@@H](CCNCS(=O)(=O)O)C(=O)O; X3 = CC[C@@H](C)CCCCC(=O)*; Dab = NCC[C@H](N)C(=O)O

system: astro; test: Drug repurposing screens with cells derived from glioblastoma tumor samples (AID 1345199); settings: viability, ATP luminescence, 48 h; series mostly up to 45.9 µM; activity, negative = cell killing: at the top concentration; also: nearly all actives have a fitted effect of over 40% in size
Method in brief: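 Four patient lines of CD133+ GBM neurospheres were screened at several concentrations; hits were retested in those lines plus three slower-growing GBM lines, using 48-hour treatment and ATP-based viability.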
% is scaled to controls: 0 for no effect and ±100 for the full control effect; potency is read from the fitted curve at half-maximal effect.

| SMILES | Potency | activity, negative = cell killing |
| --- | --- | --- |
| COC(C(=O)C(O)C(C)O)C1Cc2cc3cc(OC4CC(OC5CC(O)C(O)C(C)O5)C(O)C(C)O4)c(C)c(O)c3c(O)c2C(=O)C1OC1CC(OC2CC(OC3CC(C)(O)C(O)C(C)O3)C(O)C(C)O2)C(O)C(C)O1 (configuration not stated) | 0.355 µM (active) | – |
| CC[C@@H](C)CCCCC(=O)N[C@@H](CCNCS(=O)(=O)O)C(=O)N[C@H](C(=O)N[C@@H](CCNCS(=O)(=O)O)C(=O)N[C@H]1CCNC(=O)[C@H]([C@@H](C)O)NC(=O)[C@H](CCNCS(=O)(=O)O)NC(=O)[C@H](CCNCS(=O)(=O)O)NC(=O)[C@H](CC(C)C)NC(=O)[C@@H](CC(C)C)NC(=O)[C@H](CCNCS(=O)(=O)O)NC1=O)[C@@H](C)O (X3-[Dab(CH2SO3H)]T[Dab(CH2SO3H)][Dab][Dab(CH2SO3H)][dL]L[Dab(CH2SO3H)][Dab(CH2SO3H)]T; lactam 4-C) | – | -21.5% (inactive) |
| CCCC(=O)O[C@]1(C(=O)COC(C)=O)CC[C@H]2[C@@H]3C[C@H](F)C4=CC(=O)C=C[C@]4(C)[C@@]3(F)[C@@H](O)C[C@@]21C | – | -17.1% (inactive) |
| COc1ccc(C[C@H](N)C(=O)N[C@H]2[C@@H](O)[C@H](n3cnc4c(N(C)C)ncnc43)O[C@@H]2CO)cc1 | 3.16 µM (active) | – |
| CO[C@H]1C[C@H](O[C@H]2[C@H](C)[C@@H](O[C@@H]3O[C@H](C)C[C@H](N(C)C)[C@H]3OC(C)=O)[C@@H](C)C[C@]3(CO3)C(=O)[C@H](C)[C@@H](OC(C)=O)[C@@H](C)[C@@H](C)OC(=O)[C@@H]2C)O[C@@H](C)[C@@H]1OC(C)=O | – | -5.03% [at 21.2 µM] (inactive) |
| C#C[C@]1(O)CC[C@H]2[C@@H]3CCC4=C/C(=N/O)CC[C@@H]4[C@H]3CC[C@@]21CC | 20 µM (active) | – |
| C[C@@H]1[C@H](O)[C@@H](C)/C=C/C=C\C=C\C=C\C=C\C=C\C=C\[C@H](O[C@@H]2O[C@H](C)[C@@H](O)[C@H](N)[C@@H]2O)C[C@@H]2O[C@](O)(C[C@@H](O)C[C@@H](O)[C@H](O)CC[C@@H](O)C[C@@H](O)CC(=O)O[C@H]1C)C[C@H](O)[C@H]2C(=O)O (stereo in doubt) | – | -7.61% (inactive) |
| CNc1cc(OC)c(C(=O)N[C@H]2CCN(Cc3ccccc3)[C@H]2C)cc1Cl | – | -16% (inactive) |
| O=C1CSC2(CCN(CCCN3c4ccccc4Sc4ccc(Cl)cc43)CC2)N1 | 25.1 µM (active) | – |
| CC1=C(/C=C/C(C)=C/C=C/C(C)=C/C=C/C=C(C)/C=C/C=C(C)/C=C/C2=C(C)C(=O)CCC2(C)C)C(C)(C)CCC1=O | – | -29.6% (inactive) |
| CC1(C)O[C@@H]2C[C@H]3[C@@H]4CCC5=CC(=O)C=C[C@]5(C)[C@H]4[C@@H](O)C[C@]3(C)[C@]2(C(=O)CO)O1 | – | -8.13% (inactive) |
| CCC[C@@H]1C[C@@H](C(=O)N[C@@H]([C@H]2O[C@H](SC)[C@H](OP(=O)(O)O)[C@@H](O)[C@H]2O)[C@H](C)Cl)N(C)C1 | inactive | – |
| CCN(CC)CCOc1ccc(-c2nc3cc(Cl)ccc3s2)cc1 | 20 µM (active) | – |
| CNC(C)[C@@H]1CC[C@@H](N)[C@@H](O[C@H]2[C@H](O)[C@@H](O[C@H]3OC[C@](C)(O)[C@H](NC)[C@H]3O)[C@H](N)C[C@@H]2N)O1 (some centres not stated) | – | -11.5% [at 21.2 µM] (inactive) |
| Cc1ccccc1OCC(O)CNCCOc1ccc(C(N)=O)cc1 (configuration not stated) | – | -23.8% (inactive) |
| CC(=O)OCC(=O)[C@@]1(O)CC[C@H]2[C@@H]3C[C@H](C)C4=CC(=O)C=C[C@]4(C)[C@H]3[C@@H](O)C[C@@]21C | – | -9.25% (inactive) |
| Cc1cc(/C=C/c2ccc3cc(N(C)C)ccc3[n+]2C)c(C)n1-c1ccccc1 | 11.2 µM (active) | – |
| CC(C)(C)NC(=O)[C@@H]1C[C@@H]2CCCC[C@@H]2CN1C[C@@H](O)[C@H](Cc1ccccc1)NC(=O)[C@H](CC(N)=O)NC(=O)c1ccc2ccccc2n1 | – | -27.6% (inactive) |
| CCOC(=O)O[C@]1(C(=O)COC(=O)CC)CC[C@H]2[C@@H]3CCC4=CC(=O)C=C[C@]4(C)[C@H]3[C@@H](O)C[C@@]21C | – | -7.16% [at 21.2 µM] (inactive) |
| CN(C)CC/C=C1/c2ccccc2CSc2ccccc21 | – | -31.5% [at 21.2 µM] (inactive) |
| CC[C@@H](C(=O)O)[C@@H]1O[C@@H]([C@@H](C)[C@H](O)[C@H](C)C(=O)[C@H](CC)[C@H]2O[C@]3(C=C[C@@H](O)[C@]4(CC[C@@](C)([C@H]5CC[C@](O)(CC)[C@H](C)O5)O4)O3)[C@H](C)C[C@@H]2C)[C@@H](C)C[C@@H]1C | 0.794 µM (active) | – |
| CCCCC(=O)O[C@]1(C(=O)CO)[C@H](C)C[C@H]2[C@@H]3CCC4=CC(=O)C=C[C@]4(C)[C@@]3(F)[C@@H](O)C[C@@]21C | – | -15.4% (inactive) |
